Hits are enriched below; roughly 12% of the tested compounds scored in any of these assays.
JMJD2A Tudor inh = JMJD2A Tudor domain (human) inhibition. Potency, µM (top dose mostly 114 µM), usual class: inhibitors. 390,000 tested, 4.4% active. AlphaScreen JMJD2A-Tudor / H3K4me3 peptide binding. O75164; note: nearly all actives have a fitted effect of over 50% in size
HP1b chromo inh = HP1-beta chromodomain-methylated histone interaction inhibition | 390,000 tested, 0.56% active | AlphaScreen HP1-beta / biotin-H3K9me3 peptide binding | AID 540317 | Potency, µM (top dose mostly 114 µM), usual class: inhibitors | P83916; note: nearly all actives have a fitted effect of over 70% in size
Target sequence (P83916 whole entry, looked up): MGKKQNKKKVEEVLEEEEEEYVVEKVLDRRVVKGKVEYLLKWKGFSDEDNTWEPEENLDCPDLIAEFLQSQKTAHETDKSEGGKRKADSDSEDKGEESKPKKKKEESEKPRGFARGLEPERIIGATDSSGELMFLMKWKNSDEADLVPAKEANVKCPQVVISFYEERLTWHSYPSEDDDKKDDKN
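Compound inhibition of the preformed complex between 50 nM HP1-beta and 50 nM biotinylated H3K9me3 peptide was read by AlphaScreen. Buffer was PBS pH 7.4 with 0.01% Tween-20. Incubations ran 30 min at room temperature, with 10 ug/mL donor/acceptor beads.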
PI5P4Ka inh = PI5P4K alpha (human) kinase inhibition | P48426 | PI5P4Kalpha enzyme, ADP-Glo luminescence, 60 min; active compounds read low | max response, % | 330,000 tested, 1.2% active | AID 652105; active = max response of -50% or lower; inconclusive = between -30% and -50%; inactive = -30% or higher; note: value at the top dose of about 77 µM
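Single end-point luminescence (ADP-Glo) quantified ADP from PI5P4Kalpha turnover; ATP 5 microM final, 1 h at RT, 0.1% CHAPS and 0.28 mM EGTA in HEPES pH 7.4.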
G9a block = blocks human histone lysine methyltransferase G9a. Q96KQ7. G9a H3K9 monomethylation, AlphaScreen, 2 h. Potency, µM (highest dose often 102 µM), usual class: inhibitors. 350,000 tested, 8.8% active. AID 504332; note: nearly all actives have a fitted effect of over 75% in size
Target sequence (Q96KQ7 913-1193 limits assumed): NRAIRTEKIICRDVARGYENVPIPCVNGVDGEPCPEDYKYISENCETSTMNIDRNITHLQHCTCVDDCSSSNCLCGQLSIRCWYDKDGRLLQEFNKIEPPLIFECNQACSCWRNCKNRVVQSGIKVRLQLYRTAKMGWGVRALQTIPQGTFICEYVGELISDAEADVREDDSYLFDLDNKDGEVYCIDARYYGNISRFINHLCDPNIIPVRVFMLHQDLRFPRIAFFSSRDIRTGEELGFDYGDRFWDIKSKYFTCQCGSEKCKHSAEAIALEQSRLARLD
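AlphaScreen read-out: biotin-H3K9 peptide (500 nM) methylation by 20 nM enzyme with 20 uM SAM, 2 h at room temperature after 15 min compound preincubation; anti-monomethyl H3K9 antibody plus donor/acceptor beads, 10 min dark.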
BAZ2B inh = blocks human BAZ2B; Potency, µM (highest dose often 114 µM), usual class: inhibitors; AID 504333; 360,000 tested, 4.4% active; AlphaScreen BAZ2B-H3K14Ac peptide displacement; note: nearly all actives have a fitted effect of over 60% in size
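Multi-concentration screen (max 110 uM) measuring displacement of acetylated histone H3 peptide from BAZ2B by AlphaScreen, using 50 nM protein, 50 nM peptide and 10 ug/mL streptavidin donor plus Ni-chelate acceptor beads.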
PLK1 PBD inh = PLK1 (human) polo-box domain binding inhibition. P53350. Plk1 PBD binding of FITC phosphopeptide, fluorescence polarization. Potency, µM, most hits filed as inhibitors. 360,000 tested, 2.8% active; note: series mostly up to about 57 µM; nearly all actives have a fitted effect of over 65% in size
Hits are given with their value; – = inactive; ? = inconclusive; · = no result shown; [ ] = remark or other dose. Unless noted, calls come from the whole dose curve; as a rule, active = well fitted curve in the direction sought with a large enough effect; inconclusive = small, poorly fitted or top-dose-only effect, or another doubt; inactive = no such curve, though single readings can be large; an effect the other way counts as inactive or inconclusive.

SMILES	JMJD2A Tudor inh	HP1b chromo inh	PI5P4Ka inh	G9a block	BAZ2B inh	PLK1 PBD inh
CSc1nc(C)c(C(=O)C[n+]2ccccc2C)cc1C#N	–[11.4 µM]	–	–	–	–	15µM
CCOC(=O)C(NC(=O)CC)(Nc1ccc(S(=O)(=O)Nc2onc(C)c2C)cc1)C(F)(F)F (stereo unspecified)	–[11.4 µM]	–	–	–	–	26.7µM
O=C(C[C@@H]1C/C=C/CC[C@H](Cc2ccc(F)cc2)C(=O)OC[C@@H](Cc2ccccc2)NC1=O)N[C@H](CO)Cc1ccccc1	–	–	–	·	·	–
CCN(CC(=O)NC1CCCC1)S(=O)(=O)c1ccc(F)cc1	–	–	–	–	–	–
CC(C)(C)c1cc(CCC(=O)N2CCCC2)cc(C(C)(C)C)c1O	–	–	–	–	–	–
CC1CCN(C(=O)c2ccc(CSc3nc4ccncc4n3Cc3ccc(F)cc3)cc2)CC1	–	–	–	79.4µM	–	–
COCCNc1nc(NCCOc2ccccc2Cl)c2sc(-c3ccccc3)cc2n1	·	·	?	·	·	–
CCNC(=O)C[C@@H]1C=C[C@@H](NS(=O)(=O)c2ccc(F)cc2)[C@@H](CO)O1	·	·	–	·	·	–
CCC(=O)Nc1nnc(S(=O)(=O)N(C)Cc2ccco2)s1	?	–	–	–	–	26.7µM
Cc1cc(C)cc(C(=O)NN2CCN(C)CC2)c1	22µM	–	?	–[12.7 µM]	–	12µM
CCn1c(SCC(=O)NC2CCCCC2)nc2c(c1=O)SCC2	–	–	–	–	–	–
O=C(c1ccccc1F)N1CCOCC1	–	–	–	–	–	–
CCCOc1ccc(C(=O)NNC(=S)NC(=O)c2ccco2)cc1	–	?	–	40µM	–	–
CCC(C)c1ccc(NC(=O)c2cccnc2)cc1 (stereo unspecified)	–	–	·	–[12.7 µM]	–	–
S=c1[nH]nc(C2CCCCC2)o1	20µM	–	–	28µM	–	–
COc1ccc(N2CCN(CCCNC(=O)Nc3ccccc3Cl)CC2)cc1	?	?	·	?	35µM	·
O=C(NC1CC1)c1ccc(NC(=O)C2CCCCC2)cc1	–	–	–	·	·	–
O=S1(=O)N=C(Oc2ccc(Br)cc2)c2ccccc21	–	·	·	·	·	·
CCOC(=O)Cc1nnc(NC(=O)C(CC)Sc2nc(C)cc(=O)[nH]2)s1 (stereo unspecified)	?	–	–	71µM	–	21µM
CCOC(=O)Cc1ccc(NC(=O)N2CCC(CN3CCCCCC3)CC2)cc1	–	–	·	?	–	·
CCc1ccc(CNC(=O)C2CCCN(c3nnc(C)c4c(C)n(-c5ccc(OC)cc5)nc34)C2)cc1 (stereo unspecified)	?	–	·	10µM	–	·
CC(C(=O)Nc1ccccc1C(=O)N1CCOCC1)N(c1ccc(Cl)cc1)S(C)(=O)=O (stereo unspecified)	11µM	?	?	–	–	3µM
CCOC(=O)N1CCN(S(=O)(=O)c2ccc(C(=O)Nc3nc4ccccc4s3)cc2)CC1	–	–	–	50.1µM	–	–
O=C1CCC(C(=O)N2CCCCO2)CN1Cc1ccc(Cl)cc1 (stereo unspecified)	–	–	–	–	–	–
CC(=O)c1cccc(NC(=O)c2ccc3nc(C(C)C)oc3c2)c1	–	–	·	–	–	·
SMILES	JMJD2A Tudor inh	HP1b chromo inh	PI5P4Ka inh	G9a block	BAZ2B inh	PLK1 PBD inh
CCCC1CC(CSC(=N)N)OC1=O (stereo unspecified)	–	–	–	–	–	–
CC(C)(C)OC(=O)N1CCC(c2c(C(=O)NCC3CCN(C4CCCC4)C3)cnn2-c2ccc(F)cc2)CC1 (stereo unspecified)	–	–	–	–	–	–
COc1ccc(NC(=O)c2cc3c(=O)n(Cc4cccnc4)ccc3nc2C)c(OC)c1	–	–	·	–	–	·
C[C@@H](NC(=O)[C@H]1O[C@@H](n2cnc3c(N)ncnc32)[C@H](O)[C@@H]1O)c1cccc2ccccc12	·	·	–	·	·	–
O=[N+]([O-])c1ccc(CNc2ccc(Cl)cc2)s1	?	?	–	45µM	35µM	–
Cc1ccc2nc(SCC(=O)N3CCN(C(=O)c4ccco4)CC3)[nH]c2c1	–	–	–	?	–	–
CCOC(=O)N1CCN(c2cc(NCCC(=O)O)c3c4c(onc24)-c2ccccc2C3=O)CC1	56µM	–	?	?	28µM	–
Cc1ccnc(NCc2ccc(Cl)cc2)c1	–	–	–	–	–	–
Nc1ccc(SCc2cccnc2)cc1	–	–	–	45µM	–	?
c1ccc(CNCCN2CCNCC2)nc1	?	–	·	–	16µM	–
CC(/C=N\N1CCN(c2ccc(Cl)cc2)CC1)=C\c1ccccc1	–	–	–	–	–	–
CCN(CC(=O)NCc1ccc(F)cc1)C(=O)/C=C/c1cccs1	–	–	–	–	–	26.7µM
CC(=O)c1cccc(NC(=O)CCCOc2ccc(C)cc2)c1	–	–	–	–	–	–
COc1cccc(CNCCSc2nnnn2-c2ccccc2)c1OC	–	–	·	–	–	·
COc1cccc(CN2CC(C(=O)NCCCc3ccncc3)CCC2=O)c1 (stereo unspecified)	–	–	–	?	–	–
COC(=O)c1sc(NC(=O)c2ccc(Cn3cc(Cl)cn3)o2)c(C#N)c1C	?	–	?	7.9µM	–	3µM
O=C(NCc1ccco1)c1csc(Nc2ccccc2Cl)n1	–	–	·	32µM	?	–
Cc1c(Cl)cccc1NC(=O)CCN1C(=O)NC(C)(C)C1=O	–	–	–	50µM	–	–
C/C=C/c1ccc(OCCOCCNCc2ccccc2)c(OC)c1	28µM	–	–	7.9µM	50µM	–
O=C(c1ccc(S(=O)(=O)Cc2cc(F)ccc2F)c([N+](=O)[O-])c1)N1CCOCC1	·	·	–	·	·	27µM
O=C(Cn1cc(COc2ccc(Cl)c(Cl)c2)nn1)NS(=O)(=O)c1ccccc1OC(F)(F)F	·	·	–	·	·	–
COc1ccc(NC(=O)CC2C(=O)N(c3ccccc3)C(=O)N2CCc2sccc2C)cc1 (stereo unspecified)	–	–	·	–	–	·
CN(C)C(CNC(=O)c1cnc(Cl)c(Cl)c1)c1ccccc1 (stereo unspecified)	20µM	?	–	?	56.2µM	–
CCOC(=O)c1c(CC(C)C)csc1/N=C/C1C(=O)CCCC1=O	–	–	–	50µM	?	–
